# Assay outcomes (PubChem BioAssay)
# PTAP TSG101 blk – blocks PTAP/TSG101 interaction to inhibit HIV-1 budding; Fluorescence polarization, FITC-PTAP peptide / Tsg101 binding; 340,000 tested, under 10 active; Q99816; Potency, µM (titrated, usually from 115 µM), inactives show top-dose activity change, negative = inhibition, usual class: inhibitors; active means well fitted inhibition curve with a large enough effect in the main read-out, with a control signal flat, not every such curve was filed as active; inconclusive means small, poorly fitted or top-dose-only effect, or effect the other way, or a change in a side signal; inactive means no such curve, though single readings can be large or run the other way; further: potency means the concentration at half of the fitted maximal effect; % of control where 0% means no effect
# Target sequence (Q99816 whole entry, looked up): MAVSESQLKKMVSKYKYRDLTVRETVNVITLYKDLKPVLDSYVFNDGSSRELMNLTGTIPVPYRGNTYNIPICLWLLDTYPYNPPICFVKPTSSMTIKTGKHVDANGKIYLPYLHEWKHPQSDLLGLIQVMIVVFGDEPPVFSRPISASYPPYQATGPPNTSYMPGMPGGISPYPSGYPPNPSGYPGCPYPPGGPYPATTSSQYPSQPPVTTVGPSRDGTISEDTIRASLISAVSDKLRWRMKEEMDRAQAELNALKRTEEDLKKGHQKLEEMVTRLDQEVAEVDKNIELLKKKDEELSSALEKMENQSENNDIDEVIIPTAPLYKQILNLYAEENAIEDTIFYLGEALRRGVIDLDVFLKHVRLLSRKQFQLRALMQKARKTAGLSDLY
#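 Steps: Tsg101 binding domain dispensed (10 uM final), compounds pinned in DMSO, FITC-labeled PTAP-motif peptide added (50 nM final); after 20 min binding at room temperature, polarization measured.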
# PLK1 PBD inh – PLK1 (human) polo-box domain binding inhibition. Plk1 PBD binding of FITC phosphopeptide, fluorescence polarization. hit rate 2.8% among 360,000. AID 720504. Potency, µM, inactives show max response, negative = inhibition, hits mostly inhibitors; further: potency means the concentration at half of the fitted maximal effect; series mostly up to about 57 µM; on the % scale 0 is the no-effect control and ±100 the full control effect; nearly all actives have a fitted effect of over 65% in size
# uPA generation – inhibitors of cell surface uPA generation; Potency, µM (top dose mostly 38.3 µM), inactives show at the top dose activity change, negative = inhibition, actives largely listed as inhibitors; hit rate 0.31% among 330,000; cell surface uPA generation assay, qHTS; AID 540303; active means well fitted inhibition curve with a large enough effect; inconclusive means small, poorly fitted or top-dose-only effect; inactive means no such curve, though single readings can be large or run the other way; tested in mouse RAW 264.7 cells; further: potency means the concentration at half of the fitted maximal effect; on the % scale 0 is the no-effect control and ±100 the full control effect; nearly all actives have a fitted effect of over 55% in size
# VDR inhibitor – vitamin D3 receptor (human) inhibition; P11473; VDR-SRC2-3 peptide fluorescence polarization, 2 h; Potency, µM, for inactives: max response, negative = inhibition, usual class: inhibitors; hit rate 0.93% among 400,000; AID 504847; further: potency means the concentration at half of the fitted maximal effect; on the % scale 0 is the no-effect control and ±100 the full control effect
#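 Fluorescence polarization assay measuring small-molecule disruption of VDR binding to the coregulator peptide SRC2-3. Compounds were pin-transferred (23 nl) into the reagent mix and incubated 2 h at room temperature before reading.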
# TSHR antag – blocks TSH signaling through the human TSH receptor. hit rate 0.2% among 330,000. P16473. TSHR-expressing cells, TSH-stimulated cAMP HTRF, 2 h; hits give low values. AID 504810. activity change, negative = inhibition, % at 11.5 µM;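 active means activity change below a set negative limit, meaning inhibition stronger than a set level, cut at about -70% in these data; inconclusive means activity change between two set negative limits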; further: on the % scale 0 is the no-effect control and ±100 the full control effect
#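 TSHR-expressing cells, 200/well, pre-treated with compound, then stimulated with EC80 TSH (4nM final) for 2 hours at 37 deg C. cAMP measured by competitive HTRF: anti-cAMP cryptate antibody in lysis buffer plus cAMP-d2, read after 30 minutes at room temperature.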
# An asterisk follows results filed as active; u = inconclusive; x = not tested or not shown. The list is not random: actives were taken first. Their share in the collection is about 3.1%. Unless noted, the call rests on the fitted dose curve; in most records, active means well fitted curve in the direction sought with a large enough effect; inconclusive means small, poorly fitted or top-dose-only effect, or another doubt; inactive means no such curve, though single readings can be large; an effect the other way counts as inactive or inconclusive.
SMILES,PTAP TSG101 blk,PLK1 PBD inh,uPA generation,VDR inhibitor,TSHR antag
COc1ccc(C(C[N+](=O)[O-])c2c(C)cc3ccccn23)cc1 (centres undefined),-2.8%,-13.1%,-13.8%,7.5%,3.3
CCCCCCCCCCCCCCCCCCOC[C@H](COP(=O)([O-])OCC[N+](C)(C)C)OC,x,x,x,10.4%,-81.3*
Cc1cc([N+](=O)[O-])c2[nH]c(C(=O)N/N=C/c3ccccc3C(=O)O)c(-c3ccccc3)c2c1,-6.5%,29.9µM*,x,1.4%,-19.3
COCCC(=O)N1CCC(Oc2ccc(C(=O)N3CCCC(OC)C3)cc2)CC1 (centres undefined),-2.2%,26.7µM*,-8.3%,-11.9%,3.6
O=C(/C=C/c1ccccc1)CC(=O)c1ccccc1O,1.8%,-4.9%,8.91µM*,-6.5%,-14.4
COc1ccc(-c2cn(-c3ccccc3)c(=S)[nH]2)cc1OC,-0.7%,21.2µM*,-13.0%,0.1%,-2.2
COC(=O)CCCCCN1C(=O)/C(=C\c2ccncc2)SC1=S,-3.7%,-24.5%,u,79.4µM*,-8.8
Cc1ccc(Cl)cc1NC(=O)c1cc(CN2CCCC2)on1,x,x,x,14.4%,x
O=S(=O)(c1ccccc1)c1nc(-c2cccs2)oc1SCc1ccccc1F,x,x,x,10.7%,x
Cc1ccc(S(=O)(=O)N2CCN(C(=O)COc3ccc(NC(=O)c4ccco4)cc3)CC2)cc1,2.1%,16.8µM*,-6.1%,-23.6%,2.3
CCCCCCCCCCCCCCOc1ccc(C(=O)O)o1,x,x,x,11.2µM*,x
O=C(COCc1cc(-c2cccs2)on1)NC1CCCCC1,-1.0%,-7.1%,-3.1%,-14.5%,-88.4*
CC[C@H](C)[C@H](NC(=O)[C@@H]1CCCN1C(=O)[C@H](Cc1cnc[nH]1)NC(=O)[C@H](CCCCNC(=O)[C@H](CCCN=C(N)N)NC(=O)OCc1ccccc1)NC(=O)[C@H](Cc1ccc(O)cc1)NC(=O)c1cccnc1)C(=O)O,x,x,x,-9.6%,x
O=C(Oc1ccccc1)N1CCC[C@@]2(CCN(c3ncccn3)C2)C1,x,x,x,-8.3%,x
CCCCCCCCCCCCCCCCOCC(COP(=O)([O-])OCC[N+](C)(C)C)OC (centres undefined),x,x,x,-1.4%,x
Cc1ccc(NS(=O)(=O)c2cc3c4c(cccc4c2)C(=O)NC3=O)cc1,-3.8%,-3.6%,-10.2%,-0.1%,-0.6
CNc1cc2c(Nc3cccc(Br)c3)ncnc2cn1,x,x,x,1.6%,x
Oc1ccc2ccccc2c1C=NC12CN3CCN(CN(C3)C1)C2,-10.0%,5.32µM*,1.6%,u,4.8
O=C(Nc1ccc(NC(=O)c2cccs2)cc1)c1ccco1,-1.6%,-3.2%,-1.4%,0.5%,-3.0
Cn1cc(C(=O)N/N=C/C(Br)=C/c2ccccc2)ccc1=O,-3.0%,-5.6%,5.62µM*,u,-1.5
Cc1ccsc1C(=O)N1CCC1(C)C(=O)NS(=O)(=O)c1ccc(Br)cc1 (centres undefined),x,-14.8%,x,x,x
CCN(CC)CCCNC(=O)c1cn(CC)c2ccc(S(=O)(=O)N3CCc4ccccc4C3)cc2c1=O,-3.4%,2.7%,-9.0%,1.1%,2.7
CC(C)C[C@H](NC(=O)CNC(=O)[C@H](C)NC(=O)[C@H](CC(C)C)NC(=O)[C@H](CCCNC(=N)N)NC(=O)[C@H](Cc1cnc[nH]1)NC(=O)[C@@H](NC(=O)[C@@H](N)C(C)C)[C@@H](C)O)C(=O)N[C@@H](CC(C)C)C(=O)N[C@@H](CO)C(=O)N[C@@H](CCCNC(=N)N)C(=O)N[C@@H](CO)C(=O)NCC(=O)NCC(=O)N[C@H](C(=O)N[C@H](C(=O)N[C@@H](CCCCN)C(=O)N[C@@H](CC(N)=O)C(=O)N[C@@H](CC(N)=O)C(=O)N[C@@H](Cc1ccccc1)C(=O)N[C@H](C(=O)N1CCC[C@H]1C(=O)N[C@H](C(=O)N[C@@H](CC(N)=O)C(=O)N[C@H](C(=O)NCC(=O)N[C@@H](CO)C(=O)N[C@@H](CCCCN)C(=O)N[C@@H](C)C(=O)N[C@@H](Cc1ccccc1)C(N)=O)C(C)C)[C@@H](C)O)C(C)C)C(C)C)C(C)C,x,x,x,1.5%,x
CC1=CC(=C(C#N)c2nc3ccccc3s2)C=C(C)N1CC1CCCO1 (centres undefined),u,26.7µM*,0.0%,4.5%,-6.5
COc1cccc(NC(=O)c2c([N+](=O)[O-])cnn2C)c1,0.9%,-11.8%,-0.6%,-6.7%,-2.9
SMILES,PTAP TSG101 blk,PLK1 PBD inh,uPA generation,VDR inhibitor,TSHR antag
Cc1c(NC(=O)Nc2cccc(Cl)c2)c(=O)n(-c2ccccc2)n1C,0.3%,-2.2%,x,3.5%,4.0
O=C1CCCC(O)=C1C(C#Cc1ccccc1)C1=C(O)CCCC1=O,-2.0%,2.38µM*,-6.2%,u,-7.3
O=C(NC1CCCCC1)C(c1ccnc2ccccc12)n1c(=O)c(-c2ccccc2)nc2ccccc21 (centres undefined),x,-15.5%,x,x,x
O=C(NNc1ccc(Cl)cc1)c1sccc1Cl,-3.3%,26.7µM*,-16.2%,u,7.8
COc1ccc(OC)c(N2C(=O)[C@@H]3C(c4ccccc4Cl)=NO[C@@H]3C2=O)c1,-7.3%,18.9µM*,10.0%,-2.1%,1.9
CCc1cc(=O)oc2c(CNCc3ccccc3F)c(O)c(Cl)cc12,-3.0%,29.9µM*,6.5%,-16.9%,9.2
Cc1cccc(NC(=O)CSc2nc3ccccc3o2)c1,-4.0%,-0.2%,1.2%,10.7%,-6.4
CCc1ccc(CNC(=O)CN2C(=O)CSc3ccc(S(=O)(=O)N4CCOCC4)cc32)cc1,x,x,x,6.8%,x
CCS(=O)(=O)c1c([N+](=O)[O-])ncn1C,-5.5%,-18.2%,u,-15.9%,6.6
Cc1ccc(CNC(=O)CCS(=O)(=O)c2ccc3c(c2)NC(=O)CO3)cc1,1.0%,26.7µM*,1.4%,-14.5%,-9.7
CC1(C)CC(=O)C(N=Nc2ccc(-c3ccccc3)cc2)=C(O)C1,0.1%,-5.1%,1.2%,-12.6%,-0.1
Cc1ccc(NC(=O)C(Cc2c[nH]c3ccccc23)NC(=O)OCC(C)C)cc1 (centres undefined),x,x,x,-15.1%,x
CN1CCN(NC(=S)Nc2ccccc2)CC1,-1.9%,1.2%,1.9%,-12.3%,0.5
CC(C)C(=O)N1CCc2cc(-c3csc(N)n3)ccc21,-7.9%,23.8µM*,-5.8%,-18.5%,-9.4
COc1ccc(CNc2nc3c(S(=O)(=O)c4ccccc4)nnn3c3ccc(Cl)cc23)cc1,x,x,x,3.1%,x
COc1ccccc1NS(=O)(=O)c1ccc(O)cc1,-4.4%,3.36µM*,6.0%,-16.7%,-2.1
O=C(Oc1ccccc1Cl)C1CCN(C(=O)c2ccc(F)cc2)CC1,-2.9%,-5.0%,0.4%,5.6%,-5.9
O=C(c1cccc(F)c1)N1CCC[C@@]2(CCN(c3cccc(-c4ccccc4)c3)C2)C1,x,x,x,44.7µM*,x
CCCCC[C@H](O)/C=C/[C@H]1C(=O)C=C[C@@H]1C/C=C\CCCC(=O)O,x,x,x,31.6µM*,x
Cc1cccc(NC(=O)CSc2nnc(NC(=O)Nc3ccccc3)s2)c1C,x,x,x,0.1%,x
Cc1ccc(SC(CC(=O)c2ccc(F)cc2)C(=O)O)cc1 (centres undefined),0.8%,u,-7.2%,22.4µM*,-35.3
CN(Cc1ccccc1)C(=C(Cl)Cl)C(=C1NCCN1)[N+](=O)[O-],-2.4%,u,2.0%,-4.7%,14.0
CC(C)(C)c1ccc(C(=O)Nc2ccc3nc(SCC(=O)N4CCCC4)sc3c2)cc1,x,x,x,13.7%,x
O=[N+]([O-])c1ccc2c(c1)[nH]c(=S)n2-c1ccccc1,0.5%,5.97µM*,x,-12.4%,-7.2
COc1ccccc1-c1cncnc1Nc1ccccc1,x,x,x,28.2µM*,x
O=C1CCCCN1CCC(=O)N1CCCC(Nc2ccc(F)c(F)c2)C1 (centres undefined),-4.4%,-8.1%,-9.1%,-1.3%,9.5
COc1cc(/C=N/NC(=O)CC#N)cc(Br)c1O,-0.1%,10.6µM*,0.8%,u,-0.2
COc1ccccc1-n1cnnc1SCC(=O)NCc1cccs1,-2.9%,-5.9%,0.6%,-2.7%,-1.8
